Compound activity from PubChem BioAssay.
HT1080-NT tox = kills 2HG-producing HT-1080-NT fibrosarcoma cells; Potency, µM (series often up to 46.1 µM), inactives show at the top dose activity, negative = less viability, usual class: cytotoxic; HT-1080-NT fibrosarcoma viability, CellTiter-Glo ATP luminescence, 48 h; 1.6% of 360,000 active;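 note: NT is the 2HG producing partner of a matched IDH1 knockdown line; potency is the fitted concentration of half-maximal effect; 0% = DMSO-treated cells and -100% = media-only wells without cells; nearly all actives have a fitted effect of over 55% in size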
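HT-1080-NT; 750 cells/well; 5% FBS RPMI; 48 h compound, 37 degrees C; CellTiter-Glo luminescence; curve fitting and curve-class assignment.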
TDP1 cell noCPT = qHTS for Inhibitors of human tyrosyl-DNA phosphodiesterase 1 (TDP1): qHTS in cells in absence of CPT; AID 686978, 2013; 15% of 420,000 active; DT40 Tdp1-/- hTDP1 cells, no CPT, ATP luminescence, 48 h; Potency, µM (titrated, usually from 46.2 µM), for inactives: at the highest dose activity change, negative = growth inhibition, most hits filed as inhibitors; note: potency is the fitted concentration of half-maximal effect; nearly all actives have a fitted effect of over 55% in size
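Readout: luminescence from CellTiter-Glo after 30 min in the dark at RT. Cells: DT40 Tdp1-/- with stable hTDP1, 400/well. Exposure: compounds alone, ≥48 hr, 37 °C.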
HT1080 IDH1KD tx = HT-1080 IDH1 knockdown cell toxicity (counter line); 2% of 360,000 active; Potency, µM (titrated, usually from 46.1 µM), for inactives: top-dose activity, negative = toxicity, usual class: cytotoxic; HT-1080 IDH1 knockdown viability, ATP luminescence, 48 h;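 note: potency is the fitted concentration of half-maximal effect; 0% = DMSO wells and -100% = cell-free medium wells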
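In this qHTS, HT-1080 cells depleted of IDH1 are exposed for 48 h at 37 °C to compound titrations. Toxicity is scored from CellTiter-Glo luminescence, with DMSO as full viability and medium alone as none.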
IL-1B inflam inh = blocks inflammasome-driven IL-1 beta release; activity change, % at 57.5 µM; AID 743279; 4.7% of 360,000 active; THP-1 LPS/ATP IL-1B secretion, AlphaLISA, 16 h; active compounds read low; in the data active = activity change below about -50%; inconclusive = mostly about -30% to -49%
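Secreted IL-1B measured by AlphaLISA bead assay after 16 h compound exposure of THP-1 cells; compounds (final up to 57.5 uM) added 1 h before LPS (250 ng/mL) and ATP (1.25 mM) stimulation; lower signal means less secretion.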
DT40 TDP1 CPT = growth inhibition of DT40 Tdp1-/-;hTDP1 cells with camptothecin (screen for TDP1 inhibitors); chicken DT40 Tdp1-/-;hTDP1 cells + 20 nM CPT, ATP luminescence, 48 h; Potency, µM (titrated, usually from 46.2 µM), for inactives: top-dose activity change, negative = growth inhibition, most hits filed as inhibitors; 12% of 420,000 active; AID 686979; note: potency is the fitted concentration of half-maximal effect; nearly all actives have a fitted effect of over 55% in size
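Chicken DT40 Tdp1-/- cells stably complemented with human TDP1 were seeded at 400 cells/well in medium containing 20 nM camptothecin, exposed to pin-transferred compounds, and grown at 37 °C for at least 48 hr. Viability was read as ATP luminescence.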
* = called active by the depositor; ? = inconclusive; / = no result shown; [ ] = dose if it differs, or a comment. Only some compounds are listed: those with a hit (about 19% of all), similar ones and a draw of the others. Unless noted, calls come from the whole dose curve; as a rule, active = well fitted curve in the direction sought with a large enough effect; inconclusive = small, poorly fitted or top-dose-only effect, or another doubt; inactive = no such curve, though single readings can be large; an effect the other way counts as inactive or inconclusive. Unless noted, % is set by controls: 0 for no effect and ±100 for the full control effect.

SMILES	HT1080-NT tox	TDP1 cell noCPT	HT1080 IDH1KD tx	IL-1B inflam inh	DT40 TDP1 CPT
Cc1cc(C)n2c(NC3CCCCC3)c(-c3ccccn3)nc2n1	-7%	23µM*	4%	43	?
COc1ccc(-c2nnc3n(CCc4ccccc4)c(=O)c4ccccc4n23)cc1OC	4%	23µM*	2%	?	?
O=C(CSc1ccc2c(c1)OCCO2)N1CCN(c2ccccc2O)CC1	-3%	23µM*	0%	0	23µM*
Cc1ccc(S(=O)(=O)N2CCN(C(=O)COC(=O)/C=C/c3ccc([N+](=O)[O-])cc3)CC2)c(C)c1	5%	1%	6%	7	-20%
CCN(CC)CCOc1ccc(-c2nc3cc(Cl)ccc3s2)cc1	/	4.7µM*	/	/	4.7µM*
N#Cc1ccc(C(=O)N2CCCCC2c2cc(C(=O)NCc3ccccc3)no2)cc1 (stereo not drawn)	-2%	1%	13%	8	-4%
CCC(CC)c1nnc(NC(=O)c2cc([N+](=O)[O-])ccc2N2CCOCC2)s1	-8%[9.24 µM]	18µM*	-4%	1	?
COc1ccc(C(=O)Nc2ccc3c(c2)n(C)c(=O)n3C)cc1OC	0%	1%	1%	-16	-25%
CCOc1cccc2c1OC1(C)CC2NC(=O)N1c1cccc(C(=O)N2CCN(c3ccccn3)CC2)c1 (stereo not drawn)	1%	-20%	0%	-66*	-23%
C#CCOCCOCCOCCNc1nc(N2CCN(C(=O)[C@H](CCCCN)n3cc(CCCC)nn3)CC2)nc(N2CCN(C(=O)[C@H](CCCCN)n3cc(CCCC)nn3)CC2)n1	3%	-10%	0%	0	1%
CCc1nc2cc(NC(=O)C3(C)CCCN(C(C)=O)C3)ccc2o1 (stereo not drawn)	17%	-6%	?	30	-7%
COc1ccc(C=NNC(=S)Nc2ccc(F)cc2)cc1OC	-6%	2.1µM*	-10%	16	3.3µM*
S=C(NNC(=S)Nc1ccc(Cl)cc1)NNc1ccccc1	15%	16µM*	0%	-23	15µM*
COC(=O)c1c(NC(=O)c2ccc([N+](=O)[O-])o2)sc2c1CCN(C(C)C)C2	21µM*	0.82µM*	4.6µM*	-97*	0.58µM*
Cc1cc(C)n(-c2cccc(C(=O)NCC3Cc4cccc(-c5ccccn5)c4O3)c2)n1 (stereo not drawn)	/	12µM*	/	/	?
O=C(N/N=C\c1ccccn1)c1ccccc1O	-3%	?	?	-123*	15µM*
O=C(NC1CCOC1=O)c1ccccc1 (stereo not drawn)	13%	0%	18%	6	2%
Cc1ccc(C)c(Cn2c(=O)n(CCCC(=O)NCc3ccco3)c(=O)c3sccc32)c1	?	12µM*	9.2µM*	13	23µM*
COc1ccc(NC(=O)CSCCc2ccccn2)cc1OC	8%	-7%	12%	16	-1%
COc1ccc(C#Cc2ccc3c(=O)c4ccccc4n(C)c3c2)cc1	1%	18µM*	3%	34	?
Cc1cc(Cl)nc2ccccc12	/	-3%	/	/	3%
O=C(NCc1ccncc1)C1CCN(S(=O)(=O)c2ccccc2)CC1	4%	22%	8%	-5	17%
CC1CCCCC1NC(=O)CNC(=O)c1ccco1 (stereo not drawn)	-4%	7%	-6%	13	-8%
COc1ccc(CN2C[C@@H](CO)O[C@@H](n3cnc4c(N5CCN(c6ccccc6)CC5)ncnc43)C2)cc1	?	16µM*	18µM*	-20	?
